Results reported in PubChem BioAssay (NCATS).
Inconclusive results are not listed. Entries that show only a call come without a potency. Some structures have more than one record in an assay (separate samples or runs), and their calls can disagree. Activity calls are given as the source filed them. Unless noted, calls follow the shape of the dose curve; as a rule, active = well fitted curve in the direction sought with a large enough effect; inconclusive = small, poorly fitted or top-dose-only effect, or another doubt; inactive = no such curve, though single readings can be large; an effect the other way counts as inactive or inconclusive.

Experiments:
[1] = qHTS for Inhibitors of Plasmodium falciparum (DD2) proliferation (AID 504314); also: potency is read from the fitted curve at half-maximal effect;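 as to activity, negative = inhibition: parasite DNA measured by SYBR Green fluorescence after red cell lysis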
Outline: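 Erythrocytes infected with P. falciparum Dd2 (0.3% parasitemia, 2.5% hematocrit) exposed to compound 72 h at 37C, 5% CO2. Parasite DNA quantified by SYBR Green fluorescence after saponin/Triton lysis overnight; normalized to 0.29 uM artemisinin and DMSO.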

[2] = qHTS for Inhibitors of Plasmodium falciparum (GB4) proliferation (AID 504315); also: nearly all actives have a fitted effect of over 50% in size; also: potency is read from the fitted curve at half-maximal effect
Outline: (§1)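 Erythrocytes infected with P. falciparum line (0.3% parasitemia, 2.5% hematocrit final) incubated with compounds 72 h at 37 °C, 5% CO2; SYBR Green lysis buffer added, fluorescence read next day. Normalized to 0.29 uM artemisinin and DMSO.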

[3] = qHTS for Inhibitors of Plasmodium falciparum (7G8) proliferation (AID 504316); also: nearly all actives have a fitted effect of over 65% in size; also: potency is read from the fitted curve at half-maximal effect
Outline: as §1

[4] = qHTS for Inhibitors of Plasmodium falciparum (HB3) proliferation (AID 504318); also: nearly all actives have a fitted effect of over 60% in size; also: potency is read from the fitted curve at half-maximal effect
Outline: as §1

[5] = qHTS for Inhibitors of Plasmodium falciparum (CP250) proliferation (AID 504320); also: potency is read from the fitted curve at half-maximal effect
Outline: as §1

[6] = target: Atrial natriuretic peptide receptor 1 (Homo sapiens) (UniProt P16066); assay: Natriuretic polypeptide receptor (hNpr1) antagonism - Pilot CMLD screen (AID 1347052; calls by dose curve;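 also: HEK293 cells with hNpr1 stimulated by hNppA peptide at 0.1 nM; cGMP level read as GloSensor luciferase luminescence after agonist stimulation; series mostly up to about 9.2 µM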)
Sequence of Atrial natriuretic peptide receptor 1 (Homo sapiens) (P16066 whole entry, looked up): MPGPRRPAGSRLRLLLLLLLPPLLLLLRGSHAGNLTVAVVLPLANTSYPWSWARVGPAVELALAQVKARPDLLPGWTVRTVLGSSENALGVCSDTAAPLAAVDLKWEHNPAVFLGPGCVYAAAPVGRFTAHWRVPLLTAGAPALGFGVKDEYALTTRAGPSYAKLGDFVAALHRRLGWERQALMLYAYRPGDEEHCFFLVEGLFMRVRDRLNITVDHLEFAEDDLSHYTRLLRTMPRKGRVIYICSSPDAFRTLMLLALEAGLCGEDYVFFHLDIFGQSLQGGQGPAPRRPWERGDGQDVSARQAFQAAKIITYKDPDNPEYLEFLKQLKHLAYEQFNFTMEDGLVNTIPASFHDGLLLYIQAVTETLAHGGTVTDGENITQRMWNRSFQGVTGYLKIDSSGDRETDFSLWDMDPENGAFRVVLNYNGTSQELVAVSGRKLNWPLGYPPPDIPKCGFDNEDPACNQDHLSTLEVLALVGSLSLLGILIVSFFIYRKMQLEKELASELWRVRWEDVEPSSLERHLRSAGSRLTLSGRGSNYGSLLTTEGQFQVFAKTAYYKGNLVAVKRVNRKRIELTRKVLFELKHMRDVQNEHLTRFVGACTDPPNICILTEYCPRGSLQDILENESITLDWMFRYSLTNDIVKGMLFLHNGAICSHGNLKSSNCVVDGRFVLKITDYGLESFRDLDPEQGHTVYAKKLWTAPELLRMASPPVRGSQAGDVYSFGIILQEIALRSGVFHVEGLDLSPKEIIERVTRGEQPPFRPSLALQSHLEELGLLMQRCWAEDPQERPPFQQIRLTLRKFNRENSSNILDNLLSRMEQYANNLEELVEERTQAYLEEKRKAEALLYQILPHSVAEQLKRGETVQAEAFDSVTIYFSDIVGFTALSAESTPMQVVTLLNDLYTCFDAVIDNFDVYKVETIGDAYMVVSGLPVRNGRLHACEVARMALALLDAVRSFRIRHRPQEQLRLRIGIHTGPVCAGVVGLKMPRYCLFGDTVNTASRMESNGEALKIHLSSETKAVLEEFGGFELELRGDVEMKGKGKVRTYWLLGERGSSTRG

| SMILES | Potency [1] | Potency [2] | Potency [3] | Potency [4] | Potency [5] | Potency [6] | activity, negative = inhibition [1] |
| --- | --- | --- | --- | --- | --- | --- | --- |
| COC[C@H]1O[C@@H](c2c(OC)cc(OC)cc2OC)[C@H](OC)[C@@H](OC)[C@H]1OC | inactive | inactive | inactive | inactive | inactive | inactive | – |
| C=CCN1c2ccccc2[C@]23C[C@@H](C(=O)OC)N(C(=O)OCC)C2=NC(C(=O)OC)=C(C(=O)OC)[C@H]13 | inactive | inactive | inactive | inactive | inactive | inactive | – |
| COCC(=O)C(C(=O)OC)[C@H](CCc1ccccc1)NC(=O)OC (stereo partly specified) | inactive | inactive | inactive | inactive | inactive | inactive | – |
| COc1cc2c(cc1OC)[C@@H]1O[C@](CCCCN3C(=O)c4ccccc4C3=O)(C2)OC2=C1C(=O)CC(C)(C)C2 | 753 nM (active) | 757 nM (active) | 301 nM (active) | 478 nM (active) | 1510 nM (active) | inactive | – |
| COC(=O)CC=C[C@@H](C)[C@H](NC(=O)OCC(Cl)(Cl)Cl)c1ccccc1 | inactive | inactive | inactive | inactive | inactive | inactive | – |
| COC(=O)C1=C(C(=O)OC)[C@@H]2Nc3ccccc3[C@@]23C[C@@H](C(=O)OC)N(C(=O)NCCBr)C3=N1 | inactive | inactive | 1900 nM (active) | inactive | inactive | inactive | – |
| COCCN1C(=NCCc2cccnc2)NC(c2ccccc2)C(C(=O)OC)=C1C (stereo unspecified) | inactive | inactive | inactive | inactive | inactive | inactive | – |
| COC(=O)[C@H]1[C@@H](c2ccccc2)NC(=O)N(Cc2ccccc2)[C@@H]1C | inactive | inactive | inactive | inactive | inactive | inactive | – |
| COC(=O)CCC(=O)OC1(C)C(=O)C2=COC(c3ccc(OC)cc3)=CC2=C(Br)C1=O (stereo unspecified) | inactive | inactive | inactive | inactive | inactive | inactive | – |
| C#CCNC(=O)[C@H]1C=C(OC)C(=O)C[C@H](c2ccccc2)[C@H]1C | inactive | inactive | inactive | inactive | inactive | inactive | – |
| C=CCCCN1C=C(C(=O)OCC)C(c2ccccc2)NC1=O (stereo unspecified) | inactive | inactive | inactive | inactive | inactive | inactive | – |
| COc1cc(OC)c2c(c1)OC1Cc3cc(OC)c(OC)cc3C2O1 (stereo unspecified) | – | inactive | inactive | inactive | inactive | inactive | -3.4% [at 1.12 µM] (inactive) |
| Cc1cc2c(nc1C)CCCN2CC(O)CN1CCN(C)CC1 (stereo unspecified) | inactive | inactive | inactive | inactive | inactive | inactive | – |
| C=CCOC(=O)NC(c1ccc(F)c(F)c1)C(C(=O)COC)C(=O)OC (stereo unspecified) | inactive | inactive | inactive | inactive | inactive | inactive | – |
| C=CCN1c2ccccc2[C@]23CCC(=O)N(CCOC)C2=NC(C(=O)OC)=C(C(=O)OC)[C@H]13 | inactive | inactive | inactive | inactive | inactive | inactive | – |
| C=CCN1c2ccccc2[C@]23CCC(=O)N(CC(=O)OC)C2=NC(C(=O)OC)=C(C(=O)OC)[C@H]13 | inactive | inactive | inactive | inactive | inactive | inactive | – |
| COC(=O)N1C2CC3(C)C=C(C)OC1(C)C3c1ccccc12 (stereo unspecified) | inactive | inactive | inactive | inactive | inactive | inactive | – |
| CCOC(=O)N1C2=NC(C(=O)OC)=C(C(=O)OC)[C@@H]3Nc4ccccc4[C@]23C[C@H]1C(=O)OC | – | 1.9 µM (active) and inactive | inactive | inactive | inactive | inactive | -0.255% [at 1.12 µM] (inactive) |
| COC(=O)CC=C[C@@H](C)[C@@H](C=NO[C@H](C)c1cn([C@H](CO)Cc2ccccc2)nn1)NS(=O)(=O)c1ccc(C)cc1 | inactive | inactive | inactive | inactive | inactive | inactive | – |
| COCCN1C(=O)N[C@@H](CCc2ccccc2)[C@H](C(C)=O)[C@H]1C | inactive | inactive | inactive | inactive | inactive | inactive | – |
| COC(=O)N(C=Cc1ccc(OC)cc1)CCc1ccc(OC)c(OC)c1 | inactive | inactive | inactive | inactive | inactive | inactive | – |
| CC[C@H](C)[C@@H](NC(=O)O[C@@H]1C(=O)c2cc(OC)ccc2O[C@H]1c1ccc(OC)c(Br)c1)C(=O)OC | inactive | inactive | inactive | inactive | inactive | inactive | – |
| CCC=CCCC(OC(=O)c1ccc(Br)cc1)C1=CCCCC1=O (stereo unspecified) | inactive | inactive | inactive | inactive | inactive | inactive | – |
| COC1=C[C@H](C(=O)NCCOC(C)=O)[C@H](C)[C@@H](c2ccccc2)CC1=O | inactive | inactive | inactive | inactive | inactive | inactive | – |
| COC(=O)[C@@H](O)CC[C@@H](C)Cc1c(OC)c(OC)c(C)c(OC)c1OC | inactive | inactive | inactive | inactive | inactive | inactive | – |
| CCCCCCCc1cc2ccccc2c(=O)o1 | inactive | inactive | inactive | inactive | inactive | inactive | – |

| SMILES | Potency [1] | Potency [2] | Potency [3] | Potency [4] | Potency [5] | Potency [6] | activity, negative = inhibition [1] |
| --- | --- | --- | --- | --- | --- | --- | --- |
| COC(=O)C1=C(C(=O)OC)[C@@H]2N(Cc3ccccc3)c3ccccc3[C@@]23C[C@@H](C(=O)OC)N(C(=O)c2cccs2)C3=N1 | – | inactive | inactive | inactive | inactive | inactive | -0.326% [at 1.12 µM] (inactive) |
| COCCN1C(=O)C2=C(C1=O)C1N(C)c3ccccc3[C@@]13C[C@@H](CO)N(C(=O)CCC(=O)OC)C3=N2 (stereo partly specified) | inactive | inactive | inactive | inactive | inactive | inactive | – |
| C[C@H]1C[C@@H](C)O[C@@]2(C1)C(=O)Nc1ccccc12 | inactive | inactive | inactive | inactive | inactive | inactive | – |
| COC(=O)C1=C(C(=O)OC)[C@@H]2N(C)c3ccc(OC)cc3[C@@]23C[C@@H](C(=O)OC)N(C(=O)c2ccco2)C3=N1 | – | inactive | inactive | inactive | inactive | inactive | -1.01% [at 1.12 µM] (inactive) |
| O=C1[C@@H]2[C@H]3[C@H](O)[C@H](O)CC(=NOC[C@@H](O)COCc4ccco4)[C@H]3CC[C@H]2C(=O)N1c1ccc(F)cc1F | inactive | inactive | inactive | inactive | inactive | inactive | – |
| C=C(C#CCCO)CCN1C=C(C(=O)OCC)C(c2ccccc2)NC1=O (stereo unspecified) | inactive | inactive | inactive | inactive | inactive | inactive | – |
| COC(=O)[C@@H]1CC[C@H](C)[C@@H](c2ccc(C)cc2)N1C(=O)c1ccc(C=NO[C@H](C)c2cn([C@@H]3COC[C@@H]3O)nn2)cc1 | inactive | inactive | inactive | inactive | inactive | inactive | – |
| C[C@@H]1CC2CCC[C@@H]2[C@]2(O1)C(=O)Nc1cccc(Br)c12 (stereo partly specified) | inactive | inactive | inactive | inactive | inactive | inactive | – |
| C=CCNC(=O)N1CCc2nc(CCCC)c3c(c2C1)CO[C@@H](C)C3 | inactive | inactive | inactive | inactive | inactive | inactive | – |
| COC(=O)C1(C(=O)OC)CC=CCc2ccccc2[C@H]1C[N+](=O)[O-] | inactive | inactive | inactive | inactive | inactive | inactive | – |
| COc1ccc(C2=CC3=C(Br)C(=O)C(C)(O)C(=O)C3=CO2)cc1 (stereo unspecified) | inactive | inactive | inactive | inactive | inactive | inactive | – |
| O=C(OCC(F)(F)F)[C@H](O)[C@@H](O)C(=O)OCC(F)(F)F | inactive | inactive | inactive | inactive | inactive | inactive | – |
| C=CCN1C=C2C(=O)C(C)(OC(=O)c3ccc(OC)cc3)C(=O)C(c3ccco3)=C2C=C1CCCC (stereo unspecified) | inactive | inactive | inactive | inactive | inactive | inactive | – |
| O=C(C=NO)NCCCCNC(=O)C=NO | inactive | inactive | inactive | inactive | inactive | inactive | – |
| OC[C@@H](O)[C@@H](O)CCc1ccccc1 | inactive | inactive | inactive | inactive | inactive | inactive | – |
| COC(=O)C1=C(C(=O)OC)[C@@H]2N(C)c3ccccc3[C@@]23C[C@@H](CO)N(C(=O)c2ccc(Br)cc2)C3=N1 | inactive | inactive | inactive | inactive | inactive | inactive | – |
| C[C@H]1[C@H](O)[C@@H](N=[N+]=[N-])CCO[C@H]1c1ccccc1 | inactive | inactive | inactive | inactive | inactive | inactive | – |
| CCC(C)CN1C(=O)NC(c2ccccc2)C(C(=O)OC)=C1C (stereo unspecified) | inactive | inactive | inactive | inactive | inactive | inactive | – |
| Cc1noc(C)c1S(=O)(=O)N1CCc2nc(-c3ccccc3)c3c(c2C1)CO[C@@H](C)C3 | – | inactive | inactive | inactive | inactive | inactive | 2% [at 1.12 µM] (inactive) |
| CC#CCN1C(=O)NC(c2ccccc2)C(C(=O)OCC)=C1c1ccccc1 (stereo unspecified) | inactive | inactive | inactive | inactive | inactive | inactive | – |
| C=CC[C@@](C(C)=O)(C(=O)OC)[C@@H](NC(=O)OC(C)(C)C)c1ccccc1 | inactive | inactive | inactive | inactive | inactive | inactive | – |
| COC(=O)[C@@H]1C[C@@]23C(=NN=C(SC)C2Nc2ccccc23)N1C(C)=O (stereo partly specified) | inactive | inactive | inactive | inactive | inactive | inactive | – |
| C=CCOC(=O)C(C(=O)CC)[C@@H](NC(=O)OC)c1ccc(F)cc1 (stereo partly specified) | inactive | inactive | inactive | inactive | inactive | inactive | – |
| CCOC(=O)CN1C(=O)NC(CCc2ccccc2)C(C(=O)OC)=C1C (stereo unspecified) | inactive | inactive | inactive | inactive | inactive | inactive | – |
| CC=COC(=O)N[C@@H](c1ccccc1)[C@]1(C(C)=O)CCOC1=O | inactive | inactive | inactive | inactive | inactive | inactive | – |
